Assay results as given in the supplement of paper PMC11732987, “Enantioselective OTUD7B fragment discovery through chemoproteomics screening and high-throughput optimisation” (Communications Chemistry, 2025).

Tests used:
Experiment in all cases: log2 ratio of Biotin-Ahx-Ub-VS probe labelling (fragment/DMSO); higher = less target engagement (more negative = stronger competition), active = hit call of the paper (q ≤ 0.05, log2 ratio ≤ -1)
Settings in all cases: compound concentration: 200 uM; treatment time: 3 h
USP34 = USP34 (UniProt Q70CQ2)
Summary of the method: (§1)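 HEK293T lysate (495 µg per sample, in Tris/CHAPS/IGEPAL buffer with protease inhibitors) was treated in triplicate with fragment at 200 µM or with DMSO for 3 h. It was then treated with Biotin-Ahx-Ub-VS (0.5 µM final) for 1 h. Labelled DUBs were NeutrAvidin-enriched, digested with LysC and trypsin, and run by diaPASEF LC-MS/MS. Spectronaut label-free quantities were global-median-normalised. Values are average log2 ratios fragment/DMSO by unpaired t-test, using proteins with ≥2 unique peptides.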

USP36 = molecular target: T1, USP36 (UniProt Q9P275)
T1 sequence (whole entry): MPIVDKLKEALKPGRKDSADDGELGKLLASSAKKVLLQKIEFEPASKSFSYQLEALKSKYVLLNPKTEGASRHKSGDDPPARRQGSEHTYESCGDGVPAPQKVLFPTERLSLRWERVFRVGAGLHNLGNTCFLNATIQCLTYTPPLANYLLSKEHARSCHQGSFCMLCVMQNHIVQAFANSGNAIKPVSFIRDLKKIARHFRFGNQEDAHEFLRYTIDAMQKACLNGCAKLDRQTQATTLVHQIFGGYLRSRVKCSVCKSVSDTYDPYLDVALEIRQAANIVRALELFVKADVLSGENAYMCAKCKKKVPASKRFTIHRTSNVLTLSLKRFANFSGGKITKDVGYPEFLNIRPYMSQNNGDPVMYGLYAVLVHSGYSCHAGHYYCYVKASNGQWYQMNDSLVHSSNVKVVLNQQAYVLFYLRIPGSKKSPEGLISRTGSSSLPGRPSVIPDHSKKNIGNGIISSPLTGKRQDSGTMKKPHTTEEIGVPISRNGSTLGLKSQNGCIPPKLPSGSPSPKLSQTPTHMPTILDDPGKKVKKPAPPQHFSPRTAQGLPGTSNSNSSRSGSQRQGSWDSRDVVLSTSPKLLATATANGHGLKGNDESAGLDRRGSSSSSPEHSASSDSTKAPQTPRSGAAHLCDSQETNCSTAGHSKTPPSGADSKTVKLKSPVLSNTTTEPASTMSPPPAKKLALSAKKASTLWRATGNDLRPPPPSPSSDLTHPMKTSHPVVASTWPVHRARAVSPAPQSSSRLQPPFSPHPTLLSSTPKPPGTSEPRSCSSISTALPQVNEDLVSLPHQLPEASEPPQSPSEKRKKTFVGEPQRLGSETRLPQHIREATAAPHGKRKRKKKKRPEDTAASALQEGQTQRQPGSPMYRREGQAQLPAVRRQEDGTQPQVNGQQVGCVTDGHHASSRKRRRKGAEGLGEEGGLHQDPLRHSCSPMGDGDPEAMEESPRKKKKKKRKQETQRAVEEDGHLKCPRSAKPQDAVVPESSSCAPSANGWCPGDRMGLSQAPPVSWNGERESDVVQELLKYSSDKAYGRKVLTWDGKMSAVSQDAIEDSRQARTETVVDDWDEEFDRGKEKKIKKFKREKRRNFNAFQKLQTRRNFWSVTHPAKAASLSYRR
Summary of the method: as §1

USP38 = molecular target: T2, USP38 (UniProt Q8NB14)
T2 sequence (whole entry): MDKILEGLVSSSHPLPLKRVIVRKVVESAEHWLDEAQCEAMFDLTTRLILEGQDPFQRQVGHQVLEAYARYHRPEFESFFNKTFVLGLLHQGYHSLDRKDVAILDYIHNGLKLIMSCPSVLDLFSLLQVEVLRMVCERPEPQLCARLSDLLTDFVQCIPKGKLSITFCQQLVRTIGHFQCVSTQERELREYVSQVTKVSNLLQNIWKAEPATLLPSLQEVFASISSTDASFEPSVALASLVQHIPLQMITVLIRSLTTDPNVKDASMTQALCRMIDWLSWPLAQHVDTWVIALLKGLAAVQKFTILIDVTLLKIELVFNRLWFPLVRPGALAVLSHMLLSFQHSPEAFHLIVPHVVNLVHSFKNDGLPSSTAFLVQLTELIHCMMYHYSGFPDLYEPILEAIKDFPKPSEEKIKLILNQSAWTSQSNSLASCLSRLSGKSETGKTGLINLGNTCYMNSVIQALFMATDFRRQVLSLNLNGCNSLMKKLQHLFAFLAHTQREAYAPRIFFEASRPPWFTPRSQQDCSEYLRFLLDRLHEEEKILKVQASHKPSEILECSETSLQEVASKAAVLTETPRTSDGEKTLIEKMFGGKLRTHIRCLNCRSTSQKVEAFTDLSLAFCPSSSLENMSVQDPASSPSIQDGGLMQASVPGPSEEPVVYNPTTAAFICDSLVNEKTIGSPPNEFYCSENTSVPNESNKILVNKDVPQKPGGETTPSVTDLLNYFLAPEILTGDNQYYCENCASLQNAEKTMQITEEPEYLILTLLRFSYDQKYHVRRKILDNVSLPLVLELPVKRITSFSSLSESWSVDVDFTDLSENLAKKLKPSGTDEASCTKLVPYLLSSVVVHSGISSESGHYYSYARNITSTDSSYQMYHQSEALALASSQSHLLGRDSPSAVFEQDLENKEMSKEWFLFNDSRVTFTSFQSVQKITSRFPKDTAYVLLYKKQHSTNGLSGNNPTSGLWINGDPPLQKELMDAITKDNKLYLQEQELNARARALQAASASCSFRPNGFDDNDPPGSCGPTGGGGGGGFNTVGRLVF
Summary of the method: as §1

USP39 = molecular target: T3, USP39 (UniProt Q53GS9)
T3 sequence (whole entry): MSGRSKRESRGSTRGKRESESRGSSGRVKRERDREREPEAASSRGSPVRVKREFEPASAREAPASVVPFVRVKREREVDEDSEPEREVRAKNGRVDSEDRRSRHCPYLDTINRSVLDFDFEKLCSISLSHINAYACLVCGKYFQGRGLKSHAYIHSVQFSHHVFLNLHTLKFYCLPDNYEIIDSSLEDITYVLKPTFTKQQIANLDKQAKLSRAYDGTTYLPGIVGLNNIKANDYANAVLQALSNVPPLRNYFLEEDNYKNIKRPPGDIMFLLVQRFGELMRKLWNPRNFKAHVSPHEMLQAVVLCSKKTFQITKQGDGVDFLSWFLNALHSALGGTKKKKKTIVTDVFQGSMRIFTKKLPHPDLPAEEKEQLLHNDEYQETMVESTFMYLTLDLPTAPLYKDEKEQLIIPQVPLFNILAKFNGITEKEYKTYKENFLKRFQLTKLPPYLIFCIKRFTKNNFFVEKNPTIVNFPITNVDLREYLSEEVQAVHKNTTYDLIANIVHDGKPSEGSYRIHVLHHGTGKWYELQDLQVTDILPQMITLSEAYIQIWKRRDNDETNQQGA
Summary of the method: as §1

USP4 = molecular target: T4, USP4 (UniProt Q13107)
T4 sequence (whole entry): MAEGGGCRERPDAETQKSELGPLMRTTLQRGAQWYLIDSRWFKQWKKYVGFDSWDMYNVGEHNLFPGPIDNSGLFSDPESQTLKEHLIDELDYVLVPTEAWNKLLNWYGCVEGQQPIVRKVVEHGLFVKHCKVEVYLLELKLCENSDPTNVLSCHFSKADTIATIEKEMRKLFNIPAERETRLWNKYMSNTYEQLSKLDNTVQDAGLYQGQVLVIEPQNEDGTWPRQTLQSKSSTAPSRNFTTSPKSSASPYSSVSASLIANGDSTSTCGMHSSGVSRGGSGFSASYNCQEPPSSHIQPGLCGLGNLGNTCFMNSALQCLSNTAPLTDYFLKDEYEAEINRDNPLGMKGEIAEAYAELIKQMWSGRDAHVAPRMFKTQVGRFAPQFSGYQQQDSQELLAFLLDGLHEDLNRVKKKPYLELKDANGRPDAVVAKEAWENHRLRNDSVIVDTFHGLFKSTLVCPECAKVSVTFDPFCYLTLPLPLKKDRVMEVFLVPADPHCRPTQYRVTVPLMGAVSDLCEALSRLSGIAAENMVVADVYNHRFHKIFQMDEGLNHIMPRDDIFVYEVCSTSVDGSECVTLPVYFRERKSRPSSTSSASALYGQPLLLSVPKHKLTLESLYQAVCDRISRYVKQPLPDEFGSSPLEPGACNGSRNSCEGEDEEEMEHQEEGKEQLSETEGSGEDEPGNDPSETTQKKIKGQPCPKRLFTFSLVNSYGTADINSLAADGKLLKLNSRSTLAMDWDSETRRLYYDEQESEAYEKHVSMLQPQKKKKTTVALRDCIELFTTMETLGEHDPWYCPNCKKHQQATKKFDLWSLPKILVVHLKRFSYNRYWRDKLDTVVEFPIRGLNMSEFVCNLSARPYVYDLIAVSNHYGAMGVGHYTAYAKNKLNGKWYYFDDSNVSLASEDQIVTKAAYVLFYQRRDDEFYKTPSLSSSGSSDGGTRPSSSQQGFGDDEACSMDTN
Summary of the method: as §1

Measured: log2 ratio of Biotin-Ahx-Ub-VS probe labelling

Sequence of USP34 (Q70CQ2 whole entry, the tested form may be a part): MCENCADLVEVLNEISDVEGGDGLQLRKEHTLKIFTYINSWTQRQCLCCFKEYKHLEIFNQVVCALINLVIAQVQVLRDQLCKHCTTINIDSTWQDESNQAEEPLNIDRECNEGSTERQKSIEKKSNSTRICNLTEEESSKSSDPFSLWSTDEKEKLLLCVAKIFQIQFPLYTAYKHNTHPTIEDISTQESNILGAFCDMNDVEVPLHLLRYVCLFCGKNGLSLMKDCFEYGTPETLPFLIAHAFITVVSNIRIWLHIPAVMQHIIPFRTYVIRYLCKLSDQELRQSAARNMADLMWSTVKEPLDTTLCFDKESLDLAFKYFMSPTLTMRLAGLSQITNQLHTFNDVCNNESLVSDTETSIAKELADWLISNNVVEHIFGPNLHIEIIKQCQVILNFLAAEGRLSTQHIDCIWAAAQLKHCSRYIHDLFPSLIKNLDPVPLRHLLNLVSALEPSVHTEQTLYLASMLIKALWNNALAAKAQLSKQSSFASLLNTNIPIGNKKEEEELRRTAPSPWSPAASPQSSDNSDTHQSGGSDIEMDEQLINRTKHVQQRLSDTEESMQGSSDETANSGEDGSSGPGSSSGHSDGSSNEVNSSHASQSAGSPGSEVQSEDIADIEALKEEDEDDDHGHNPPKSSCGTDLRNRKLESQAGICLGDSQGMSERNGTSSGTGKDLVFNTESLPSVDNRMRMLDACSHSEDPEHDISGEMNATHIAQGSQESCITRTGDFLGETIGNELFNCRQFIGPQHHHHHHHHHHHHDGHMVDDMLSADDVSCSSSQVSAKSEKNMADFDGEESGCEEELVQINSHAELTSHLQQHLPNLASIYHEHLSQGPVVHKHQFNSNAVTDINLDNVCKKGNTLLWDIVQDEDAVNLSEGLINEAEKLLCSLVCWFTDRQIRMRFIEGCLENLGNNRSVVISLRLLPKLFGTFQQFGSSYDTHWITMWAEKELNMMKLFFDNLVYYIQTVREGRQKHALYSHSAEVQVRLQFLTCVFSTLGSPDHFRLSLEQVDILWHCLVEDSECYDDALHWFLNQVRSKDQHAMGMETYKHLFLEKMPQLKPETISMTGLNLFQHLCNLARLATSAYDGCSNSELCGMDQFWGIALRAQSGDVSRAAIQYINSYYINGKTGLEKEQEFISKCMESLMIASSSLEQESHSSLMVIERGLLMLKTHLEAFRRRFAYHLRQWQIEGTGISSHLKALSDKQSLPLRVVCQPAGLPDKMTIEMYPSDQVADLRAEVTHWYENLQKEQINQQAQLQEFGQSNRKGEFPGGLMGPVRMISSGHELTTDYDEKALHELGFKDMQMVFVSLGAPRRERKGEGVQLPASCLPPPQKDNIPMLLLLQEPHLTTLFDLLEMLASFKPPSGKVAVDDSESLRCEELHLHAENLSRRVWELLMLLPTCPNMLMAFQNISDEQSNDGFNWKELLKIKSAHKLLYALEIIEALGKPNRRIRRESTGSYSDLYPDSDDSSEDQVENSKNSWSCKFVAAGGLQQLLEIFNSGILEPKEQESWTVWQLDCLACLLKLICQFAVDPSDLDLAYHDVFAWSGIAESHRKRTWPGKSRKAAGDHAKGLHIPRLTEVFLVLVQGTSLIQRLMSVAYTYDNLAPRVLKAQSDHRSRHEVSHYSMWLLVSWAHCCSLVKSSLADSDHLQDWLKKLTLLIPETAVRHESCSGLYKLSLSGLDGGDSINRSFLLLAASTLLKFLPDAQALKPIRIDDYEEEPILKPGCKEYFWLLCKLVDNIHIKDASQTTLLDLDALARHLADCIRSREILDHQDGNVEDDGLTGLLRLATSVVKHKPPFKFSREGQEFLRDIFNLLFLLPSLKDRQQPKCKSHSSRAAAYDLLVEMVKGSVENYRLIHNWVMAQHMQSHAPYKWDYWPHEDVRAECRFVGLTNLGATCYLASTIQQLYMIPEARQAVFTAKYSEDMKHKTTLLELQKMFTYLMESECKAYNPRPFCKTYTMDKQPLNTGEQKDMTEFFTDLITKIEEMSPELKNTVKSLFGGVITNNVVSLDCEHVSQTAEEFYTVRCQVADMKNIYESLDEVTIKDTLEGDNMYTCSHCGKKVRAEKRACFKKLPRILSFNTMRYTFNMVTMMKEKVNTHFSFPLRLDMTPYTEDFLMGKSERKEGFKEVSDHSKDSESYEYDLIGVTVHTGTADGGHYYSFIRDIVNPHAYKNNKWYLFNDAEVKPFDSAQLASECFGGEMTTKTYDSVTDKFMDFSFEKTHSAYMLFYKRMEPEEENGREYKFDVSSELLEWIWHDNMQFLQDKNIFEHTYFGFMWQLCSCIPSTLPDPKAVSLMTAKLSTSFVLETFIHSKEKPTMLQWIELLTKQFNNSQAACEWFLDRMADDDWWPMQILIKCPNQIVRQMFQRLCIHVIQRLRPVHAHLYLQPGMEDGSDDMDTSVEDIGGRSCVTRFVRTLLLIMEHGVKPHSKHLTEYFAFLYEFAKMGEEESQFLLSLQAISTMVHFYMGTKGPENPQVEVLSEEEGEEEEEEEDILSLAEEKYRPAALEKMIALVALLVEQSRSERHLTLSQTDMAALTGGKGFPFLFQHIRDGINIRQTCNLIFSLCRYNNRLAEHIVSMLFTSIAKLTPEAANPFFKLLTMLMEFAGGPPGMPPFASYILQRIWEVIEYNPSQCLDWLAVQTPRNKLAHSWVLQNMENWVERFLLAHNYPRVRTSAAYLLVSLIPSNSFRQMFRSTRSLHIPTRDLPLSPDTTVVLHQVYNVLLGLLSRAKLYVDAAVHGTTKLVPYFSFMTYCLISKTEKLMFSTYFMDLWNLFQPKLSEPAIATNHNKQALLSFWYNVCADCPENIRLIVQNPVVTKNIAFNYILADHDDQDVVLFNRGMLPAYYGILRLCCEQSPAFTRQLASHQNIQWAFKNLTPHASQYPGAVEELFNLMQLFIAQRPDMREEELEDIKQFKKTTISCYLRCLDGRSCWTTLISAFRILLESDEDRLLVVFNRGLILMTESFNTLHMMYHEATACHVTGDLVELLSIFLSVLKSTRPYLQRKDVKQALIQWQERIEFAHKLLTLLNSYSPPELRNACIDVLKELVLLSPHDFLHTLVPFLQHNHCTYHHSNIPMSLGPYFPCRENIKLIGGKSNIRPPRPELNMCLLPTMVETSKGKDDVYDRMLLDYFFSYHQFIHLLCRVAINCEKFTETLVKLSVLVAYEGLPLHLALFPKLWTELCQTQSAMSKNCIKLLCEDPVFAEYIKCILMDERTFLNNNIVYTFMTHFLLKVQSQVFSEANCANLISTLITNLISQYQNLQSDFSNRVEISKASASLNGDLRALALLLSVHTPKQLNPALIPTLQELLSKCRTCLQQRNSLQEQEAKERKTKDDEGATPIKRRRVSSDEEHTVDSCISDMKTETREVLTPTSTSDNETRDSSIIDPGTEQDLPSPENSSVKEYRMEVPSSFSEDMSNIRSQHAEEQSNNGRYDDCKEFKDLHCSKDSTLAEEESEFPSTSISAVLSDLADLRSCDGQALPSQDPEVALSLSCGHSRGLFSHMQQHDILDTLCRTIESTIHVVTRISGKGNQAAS

O=C(CCl)NCCc1ccc(F)cc1
inactive: USP34 -0.0755 | USP36 0.207 | USP38 0.0565 | USP39 0.108 | USP4 -0.11
